From PubChem BioAssay (EPA / NIEHS) come the findings set out here.

Calls of active or inactive are those of the source. Rule for the calls: active = hit-call score of the fitted dose curve at least 0.9, where 1 is the maximum; inactive = score below 0.9.

Read-out in this assay: UDP glucuronosyltransferase (UGT1A6), UGT1A6 (gene 54578)
In words: LTEA_HepaRG_UGT1A6: Life Technologies and Expression Analysis (LTEA) Assay for UDP glucuronosyltransferase (UGT1A6) using HepaRG (AID 2283539). The note with it: mRNA level, 48 h; actives raise or lower the signal. The protocol: LTEA_HepaRG is a cell based, multiplexed-readout assay that uses HepaRG, a human liver cell line, with measurements taken at 48 hours after chemical dosing on a 96-well plate.LTEA_HepaRG_UGT1A6 is one of 102 assay component(s) measured in the LTEA HepaRG cell culture assay. It is a marker of NR mediated metabolism.Data from the assay component LTEA_HepaRG_UGT1A6 was analyzed into 1 endpoint. This assay endpoint, LTEA_HepaRG_UGT1A6, was analyzed with bidirectional fitting relative to DMSO as the negative control and baseline of activity. Using a type of inducible reporter, measures of mRNA induction for gain or loss-of-signal activity can be used to understand regulation of transcription factor activity. To generalize the intended target to other relatable targets, this assay endpoint is annotated to the transferase intended target family, where the subfamily is glucuronosyltransferase.
A total of 1060 chemcials from the ToxCast library were tested in eight-point concentration-response experiments. Cell culture and cytotoxicity assays were conducted at Thermo Fisher Scientific's Custom Services facility (Madison, WI). A single lot of human HepaRG cells (Thermo Fisher Scientific, Frederick, MD) was used for the cell culture experiments. 96-well format collagen type I coated plates of human HepaRG cells were prepared using established methods. Briefly, cryopreserved HepaRG cells were thawed, plated at a density of approximately 100,000 cells/well in HepaRG Thaw, Plate, and General Purpose media (HPRG770, Thermo Fisher Scientific), and incubated for 48 hours. 0.5% DMSO was selected as vehicle control to balance the requisite need of DMSO in HepaRG cultures to maintain differentiation (for example, baseline metabolism, proportions of hepatocytes vs. cholangiocytes), while enabling further hepatic receptor pathway activation (for example, PXR and CAR) in response to chemical exposure. 48 hours after plating, the culture medium was replaced with HepaRG Serum-Free Incudtion Media. Cells were exposed to each test chemical in duplicate and maintained in CO2 incubators for another 48 hours. Chemical plates were thawed to room temperature and 200x concentrations of treatment groups were prepared. 8-point conentration-reponse curves were made with the highest exposure at 100 uM, followed by half-log dilutions, all in 0.5% DMSO. Each test plate contained variouse controls, induction positive controls (1mM phenobarbital), cytotoxicity positive controls ([…] aflatoxin B1), vehicle controls (0.5% DMSO), and total lysis controls (0.5% DMSO). Cell morphology images were taken using an Essen IncuCyte FLR automated microscope, with six 96-well plates imaged in about 24 minutes. Images were captured and exported and JPEG files. Spent culture media was transfered to black-well plates for the LDH assay, and remaining media was sorted at -80 C for later use. Cells were treated with RLT buffer and frozen until shipped for gene expression analysis. Total RNA was isolated from the cell suspension in 75 uL of Buffer RLT (Qiagen, Germantown, MD 20874) by Quintiles/Expression Analysis (Durham, NC) using a custom isolation procedure. Total RNA from each plate well was transferred to a preamplification plate. Fluidigm's 96.96 Dynamic ArrayTM (Fluidigm, Amsterdam, the Netherlands) technology was used for gene expression analyses by quantitative reverse transcription polymerase chain reaction (qRT-PCR, performed by Quintiles/Expression Analysis, Durham, NC)89. Standard TaqManTM Assays (Applied Biosystems/ThermoFisher Scientific, Foster City, CA) were used to assess the expression of 93 genes selected based on their selectivity and sensitivity to important hepatic receptors known to be modulated by environmental chemicals; importance in human hepatocyte functionality; and hepatotoxicity. […]
On to `CS(=O)(=O)c1ccc([C@@H](CC2CCCC2)C(=O)Nc2cnccn2)cc1Cl`, for which the AC50 was 89.2 µM (active). As to `CCCCC=O`, the compound was called inactive. `CN(Cc1cnc2nc(N)nc(N)c2n1)c1ccc(C(=O)N[C@@H](CCC(=O)O)C(=O)O)cc1`: the compound was classed as inactive. Same read-out and setting: then `CCCCCCCCCCCCCCC`, with “inactive”. In the case of `CCCCC(CC)C(=O)O` (stereo unspecified), the call was inactive. For the compound `N=C(N)c1ccc(OCCCCCOc2ccc(C(=N)N)cc2)cc1`, the AC50 is 37.8 µM (active). Same read-out and setting: the figure for `CCCCc1oc2ccccc2c1C(=O)c1cc(I)c(OCCN(CC)CC)c(I)c1` is 55.5 µM (active). Consider `CC(=O)Nc1ccc(O)cc1`, for which the result was inactive. On the same count and under the same terms, the entry for `CCC(C)c1ccccc1O` (stereo unspecified) is “inactive”. `Cc1[nH]nc2c1N=C(c1ccccc1Cl)c1cc([N+](=O)[O-])ccc1N2`: the AC50 is 86.8 µM (active). For `OCC(CO)(CBr)CBr`, the compound was called inactive. Still for that read-out and setting: the entry for `CN(C)CCOC(c1ccccc1)c1ccccc1` is “inactive”; for `O=C1NS(=O)(=O)c2ccccc21` it is “inactive”. Still for that read-out and setting: the entry for `O=C(c1ccccc1)c1ccccc1` is “inactive”. Regarding `O=C(CCCN1CCC(O)(c2ccc(Cl)cc2)CC1)c1ccc(F)cc1`, the AC50 was 76.1 µM (active).

On to `CCCCCCCCCCCCOS(=O)(=O)O`, for which the AC50 was 81 µM (active).
